{"source": "PubChem BioAssay AID1321", "about": "(The Scripps Research Institute Molecular Screening Center, 2008)", "note": "In all, about 220,000 compounds went through this assay and about 2,600 (1.2%) were called active. The sample holds actives, similar compounds and a random draw of the others, so the mix is not that of the screen. A number with no mark means an inactive call.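 Rule for the calls: active = activation above the mean of all tested compounds plus 3 SD, set per screening run (cut at about 8.8% in these data); inactive = the rest.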"}
{"target": "Wee1-like protein kinase (Homo sapiens) (UniProt P30291)", "test": "Wee1 degradation inhibitors, primary screen, cell-based, HeLa, Wee1K328M-luciferase, luminescence (AID 1321);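 note: cells exposed to compound for 20 h before luminescence read; 0% = DMSO alone and 100% = MG132 at 30 µM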", "conditions": "HeLa Luc-Wee1K328M stability, at 5 µM, active compounds read high, 100% = proteasome inhibitor MG132 effect"}
{"smiles": "CC(=O)N1CCC(N(C(=O)Nc2ccc(Cl)cc2)C(C)C)CC1", "reporter increase": "-1.37%"}
{"smiles": "COc1ccccc1N(C)S(=O)(=O)c1ccc(C(=O)NC2CCCCCC2)cc1", "reporter increase": "1.14%"}
{"smiles": "O=C(NC1C2CC3CC(C2)CC1C3)c1ccc(N2CCNCC2)c([N+](=O)[O-])c1", "note": "(stereo not given)", "reporter increase": "-0.74%"}
{"smiles": "COC(=O)Cn1c(O)c(N=NC(=O)OC)c2ccccc21", "reporter increase": "-1.42%"}
{"smiles": "S=c1[nH]nc(-c2cccs2)n1/N=C/c1cccs1", "reporter increase": "-2.19%"}
{"smiles": "Cc1nnc(SCC(=O)N2CCc3ccccc3C2)s1", "reporter increase": "-1.25%"}
{"smiles": "CCC1(C)Cc2c(sc3nc(SC)[nH]c(=O)c23)CO1", "note": "(stereo not given)", "reporter increase": "-2.99%"}
{"smiles": "O=C(NCCCN1CCCCCC1)c1ccc(N2CCCC2=O)cc1", "reporter increase": "2.16%"}
{"smiles": "CNC(=S)NNC(=O)c1oc2nc(-c3ccccc3)cc(-c3ccco3)c2c1N", "reporter increase": "-0.32%"}
{"smiles": "O=C(Nc1ccccc1)Nc1nc2ccccc2s1", "reporter increase": "12.1% (active)"}
{"smiles": "CC(C)Oc1ccc(C(=O)Nc2cc(=O)n(C)c(=O)n2C)cc1", "reporter increase": "11% (active)"}
{"smiles": "CC1CC(=O)Nc2ccccc2N1S(=O)(=O)c1cccs1", "note": "(stereo not given)", "reporter increase": "4.07%"}
{"smiles": "O=c1cc(CSc2ccc(Cl)cc2)nc(N2CCOCC2)[nH]1", "reporter increase": "4.27%"}
{"smiles": "CC(C)(C)c1cc(P(=O)(c2ccccc2)c2ccccc2)ccc1O", "reporter increase": "0.95%"}
{"smiles": "COC(=O)c1cc2c(N)c(C(=O)c3ccc(Cl)cc3)sc2nc1C(OC)OC", "reporter increase": "-2.57%"}
{"smiles": "CCN(CC)CCOc1ccc2c(c1)C(=NNC(=O)c1ccccn1)c1cc(OCCN(CC)CC)ccc1-2", "reporter increase": "13% (active)"}
{"smiles": "CN(C(=O)COC(=O)c1cc(-c2ccco2)nc2ccccc12)C1CCS(=O)(=O)C1", "note": "(stereo not given)", "reporter increase": "-1.15%"}
{"smiles": "CCCC(=O)n1nc(-c2ccccc2)nc1N", "reporter increase": "-0.53%"}
{"smiles": "O=C(COC(=O)c1cc(S(=O)(=O)N2CCCCC2)ccc1Cl)NCc1ccco1", "reporter increase": "5.36%"}
{"smiles": "NNC(=O)C1CCCn2c1nc1sc3c(c1c2=O)CCCC3", "note": "(stereo not given)", "reporter increase": "-0.79%"}
{"smiles": "COc1ccc(-c2noc(CN(C)S(=O)(=O)c3ccc(C)cc3)n2)cc1", "reporter increase": "-2.95%"}
{"smiles": "COc1ccc(NC(=S)NC2CCS(=O)(=O)C2)cc1", "note": "(stereo not given)", "reporter increase": "4.7%"}
{"smiles": "COc1ccc(NC(=O)C2=C(C)NC(=O)NC2c2ccccc2[N+](=O)[O-])cc1", "note": "(stereo not given)", "reporter increase": "0.32%"}
{"smiles": "CC(C)CN(CC(C)C)CC(O)CN(c1ccccc1)S(=O)(=O)c1ccccc1[N+](=O)[O-]", "note": "(stereo not given)", "reporter increase": "-0.95%"}
{"smiles": "C=CCn1c(=S)sc2c(=O)[nH]c(C)nc21", "reporter increase": "9.98% (active)"}
{"smiles": "COc1ccc(-n2c(=S)[nH]c3sc4c(c3c2=O)CCc2ccccc2-4)cc1", "reporter increase": "8.88% (active)"}
{"smiles": "O=C(O)c1cccnc1Sc1ncnc2sc3c(c12)CCC3", "reporter increase": "-1.76%"}
{"smiles": "CCN(CC)CCn1c(N)c(S(=O)(=O)c2ccccc2)c2nc3ccccc3nc21", "reporter increase": "12.4% (active)"}
{"smiles": "Cc1nn(-c2ccccc2)c(=O)c2noc(C)c12", "reporter increase": "3.18%"}
{"smiles": "OCCC1CN(Cc2cnc(-c3ccccc3)s2)CCN1CCc1ccccc1", "note": "(stereo not given)", "reporter increase": "9.46% (active)"}
{"smiles": "S=c1[nH]nc(-c2cccs2)n1/N=C/c1cn(-c2ccccc2)nc1-c1ccc(Cl)cc1", "reporter increase": "-0.32%"}
{"smiles": "COC(=O)c1ccc(S(=O)(=O)N(CCO)Cc2ccccc2)n1C", "reporter increase": "0.33%"}
{"smiles": "CC(C)(C)C(=O)Cn1c(NCCO)nc2ccccc21", "reporter increase": "-0.8%"}
{"smiles": "O=C(CCc1ccccc1)NNc1ccc(F)cc1", "reporter increase": "1.37%"}
{"smiles": "Cc1ccc(F)cc1NC(=O)N1CCCN(c2ccc(C(F)(F)F)cn2)CC1", "reporter increase": "-2.91%"}
{"smiles": "Nc1[nH][nH]c(=O)c1N=Nc1ccc2c(c1)OCO2", "reporter increase": "9.03% (active)"}
{"smiles": "COCCCNC(=O)C1CCN(c2ccc(N3CCOCC3)nn2)CC1", "reporter increase": "-2.62%"}
{"smiles": "c1ccc(-n2ncc3c(N4CCCC4)ncnc32)cc1", "reporter increase": "5.02%"}
{"smiles": "Nc1nc(NC(=O)/C=C/c2ccc(F)cc2)nn1-c1ccccc1", "reporter increase": "-3.61%"}
{"smiles": "COc1cc(OC)cc(C(=O)NC(=S)N2CCN(c3ccc(C(F)(F)F)cc3[N+](=O)[O-])CC2)c1", "reporter increase": "12.2% (active)"}
{"smiles": "O=C(CNCCC1=CCCCC1)Nc1ccccc1N1CCCCCC1", "reporter increase": "-2.9%"}
{"smiles": "O=C(Cc1nc2ccccc2[nH]c1=O)c1ccc(Cl)cc1", "reporter increase": "3.48%"}
{"smiles": "O=C(NCC1CCCO1)c1ccccc1-c1nc(-c2ccccc2Cl)no1", "note": "(stereo not given)", "reporter increase": "-0.52%"}
{"smiles": "Cc1ccc(OCC(=O)N/N=C/c2ccncc2)cc1", "reporter increase": "-0.52%"}
{"smiles": "Cc1nc2cc(NC(=O)NC3CC3)ccc2n1C", "reporter increase": "12.8% (active)"}
{"smiles": "COc1ccc(-c2ccc(OC(=O)NC3CCS(=O)(=O)C3)cc2)cc1", "note": "(stereo not given)", "reporter increase": "9.29% (active)"}
{"smiles": "COC(=O)c1sc(NC(=S)NC(=O)c2ccc(C)cc2)nc1C", "reporter increase": "-0.57%"}
{"smiles": "Cn1nnnc1SCC(=O)N1CCN(Cc2ccccc2)CC1", "reporter increase": "1.62%"}
{"smiles": "O=C(CSc1nnc2n1CCCN2)c1ccccc1", "reporter increase": "1.24%"}
{"smiles": "COC(=O)c1sccc1NC(=S)Nc1ccc(C)cc1", "reporter increase": "2.58%"}
{"smiles": "CCOc1ccc(N2CC(C(=O)N/N=C/c3sccc3C)CC2=O)cc1", "note": "(stereo not given)", "reporter increase": "-2.91%"}
{"smiles": "COc1ccccc1N1CCN(CCCCOc2ccc(F)cc2)CC1", "reporter increase": "1.24%"}
{"smiles": "Cc1cc(C)cc(NS(=O)(=O)c2ccc(F)cc2)c1", "reporter increase": "-2.79%"}
{"smiles": "O=C(Nc1cccc(C(F)(F)F)c1)c1ccc(N2CCNCC2)c([N+](=O)[O-])c1", "reporter increase": "1.22%"}
{"smiles": "NS(=O)(=O)c1ccc(CNC(=O)c2cnccn2)cc1", "reporter increase": "3.73%"}
{"smiles": "Cc1ccc(C(=O)Nc2cccc3ncccc23)cc1[N+](=O)[O-]", "reporter increase": "54.1% (active)"}
{"smiles": "O=C(NNC(=O)c1cc2c(s1)CCCC2)c1ccccc1", "reporter increase": "4.34%"}
{"smiles": "CCCCOC(=O)CCCc1ccc([N+](=O)[O-])cc1[N+](=O)[O-]", "reporter increase": "12.8% (active)"}
{"smiles": "C/C=C/c1ccc(OCCOc2ccc(C=O)cc2OC)c(OC)c1", "reporter increase": "0.41%"}
{"smiles": "Cc1cc(C)c2nc(NC(=O)c3ccc4c(c3)OCO4)sc2c1", "reporter increase": "-0.87%"}
{"smiles": "O=C(/C=C/Sc1ncn[nH]1)c1ccc(Cl)cc1", "reporter increase": "9.14% (active)"}
{"smiles": "COc1ccccc1NC(=O)c1cc(Cl)nc2ccccc12", "reporter increase": "0.15%"}
{"smiles": "Cc1cc(C)c2c(-n3cccc3)c(NC(=O)OCc3ccccc3)sc2n1", "reporter increase": "-2.38%"}
{"smiles": "O=C(COC(=O)c1ccc(S(=O)(=O)Nc2ccccc2)cc1)NCC1CCCO1", "note": "(stereo not given)", "reporter increase": "-1.62%"}
{"smiles": "COc1ccc(-c2ccc(CNCCCN3CCOCC3)o2)cc1Cl", "reporter increase": "8.92% (active)"}
{"smiles": "COc1cc(/C=C2/C(=O)NN(c3ccc(F)cc3)C2=O)cc([N+](=O)[O-])c1O", "reporter increase": "-0.14%"}
{"smiles": "Cc1ccc(S(=O)(=O)/N=C(/Nc2ccc3[nH]c(=O)[nH]c3c2)c2ccccc2)cc1", "reporter increase": "-1.22%"}
{"smiles": "Cc1ccc2c(Cl)c(C(=O)NCCCn3ccnc3)sc2c1", "reporter increase": "18.1% (active)"}
{"smiles": "N#Cc1ccc(Oc2ccc(C(F)(F)F)cc2NC(=O)c2ccc(F)cc2)cc1", "reporter increase": "2.35%"}
{"smiles": "Cc1ccc2c(C)c(C(=O)N3CCC(N4CCC(C(=O)NC5CC5)CC4)CC3)oc2c1", "reporter increase": "7.23%"}
{"smiles": "O=C(O)[C@@H]1CCCN1c1ncnc2sc3c(c12)CCC3", "reporter increase": "3.81%"}
{"smiles": "NC(=O)c1ccc(-c2csnn2)cc1", "reporter increase": "-2.32%"}
{"smiles": "O=c1[nH]c(SCc2cccc(F)c2)nc2ccccc12", "reporter increase": "-1.83%"}
{"smiles": "COc1cc(CC(=O)N/N=C/c2ccccc2)c([N+](=O)[O-])cc1OC", "reporter increase": "10.2% (active)"}
{"smiles": "CCOC(=O)c1c(C)oc2ccc(OCC(=O)N(CC)CC)cc12", "reporter increase": "-2.85%"}
{"smiles": "C/C(O)=C\\c1nc(=O)c2c(C)cc(C)nc2n1-c1ccccc1", "reporter increase": "-1.67%"}
{"smiles": "CCOC(=O)C(=O)C1C(=O)Nc2ccccc21", "note": "(stereo not given)", "reporter increase": "-1.16%"}
{"smiles": "O=C(N/N=C/c1ccc2c(c1)OCO2)C(=O)N1CCCC1", "reporter increase": "2.71%"}
{"smiles": "Cc1ccc2c(Cl)c(C(=O)Nc3nn[nH]n3)sc2c1", "reporter increase": "-0.87%"}
{"smiles": "COc1cccc(-c2nnc(SCCOc3ccc4c(C)cc(=O)oc4c3)o2)c1", "reporter increase": "9.51% (active)"}
{"smiles": "O=C(O)Cc1csc(NC(=O)CSc2nnnn2-c2ccc(O)cc2)n1", "reporter increase": "-2.13%"}
{"smiles": "CN(C)c1ccnc(Nc2ccc(F)cc2)c1C#N", "reporter increase": "4.88%"}
{"smiles": "CCC(=O)Nc1cccc(NC(=O)c2cccnc2)c1", "reporter increase": "14.3% (active)"}
{"smiles": "CCc1c(C)sc(NC(=O)/C=C/c2ccc3c(c2)OCO3)c1C(=O)OC", "reporter increase": "-2.27%"}
{"smiles": "O=C(CCS(=O)(=O)c1ccccc1Cl)Nc1ccc(S(=O)(=O)Nc2ncccn2)cc1", "reporter increase": "-2.3%"}
{"smiles": "O=C(O)CCCCc1nc2ccccc2s1", "reporter increase": "1.81%"}
{"smiles": "CCOC(=O)C1CCN(C(=O)C2CCN(S(=O)(=O)c3c(C)noc3C)CC2)CC1", "reporter increase": "-0.61%"}
{"smiles": "Cc1ccc(-c2nc3ccccc3[nH]2)cc1N", "reporter increase": "0.78%"}
{"smiles": "Cc1ccc(-c2nc3ccccc3[nH]c2=O)cc1", "reporter increase": "9.13% (active)"}
{"smiles": "O=C(CCCCCN1C(=O)c2cccc3cccc(c23)C1=O)NCc1ccco1", "reporter increase": "-0.37%"}
{"smiles": "CC(C)=C1SC(N2CCN(c3ccc(C)c(Cl)c3)CC2)=NC1=O", "reporter increase": "-2.39%"}
{"smiles": "C/C(=N/NC(=O)CN1CCN(S(=O)(=O)c2ccc(Br)cc2)CC1)c1ccncc1", "reporter increase": "0.47%"}
{"smiles": "Cc1ccsc1C(C(=O)NC1CCCCC1)N(C(=O)Cc1cccs1)C1CC1", "note": "(stereo not given)", "reporter increase": "-1.86%"}
{"smiles": "COc1cccc(-c2nc3cc(C)ccc3o2)c1", "reporter increase": "1.41%"}
{"smiles": "Cc1ccc(NC(=S)NC(=O)/C=C/c2ccc(Cl)cc2)cc1", "reporter increase": "2.86%"}
{"smiles": "Cc1cc(C)c2c(n1)nn1c(-n3ccnc3)cc(C)nc21", "reporter increase": "2.99%"}
{"smiles": "CC(C)N(Cc1nc(-c2ccc3c(c2)OCO3)no1)CC1CCC(=O)N1", "note": "(stereo not given)", "reporter increase": "2.1%"}
{"smiles": "CC(Sc1nnnn1C1CCCCC1)C(=O)O", "note": "(stereo not given)", "reporter increase": "-1.64%"}
{"smiles": "c1cnc(Nc2nc(-c3ccc4ccccc4c3)cs2)nc1", "reporter increase": "-0.11%"}
{"smiles": "CN(CC(O)COc1ccc(S(=O)(=O)N2CCOCC2)cc1Cl)C1CCCCC1", "note": "(stereo not given)", "reporter increase": "-3.05%"}
